Results taken from PubChem BioAssay.
Results filed as inconclusive are left out. Activity calls are given as the source filed them. Unless noted, the limit is not given here; nearly all actives have AC50 up to about 30 µM.

What was measured:
[1] = viability loss in pontine glioma line – cell-based, SU-DIPG-XIII, MIPE4.0, CellTiter-Glo, qHTS, dose response (AID 1347061; cut-off not given, nearly all actives have AC50 up to about 37 µM;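 also: cells exposed to compound for 48 hours before readout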); conditions: CellTiter-Glo ATP luminescence
[2] = viability loss in pontine glioma line – cell-based, JHH-DIPG-1, MIPE4.0, CellTiter-Glo, qHTS, dose response (AID 1347062; cut-off not given, nearly all actives have AC50 up to about 27 µM;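 as to AC50: cells exposed to compound for two days before readout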); conditions: JHH-DIPG-1 viability, CellTiter-Glo ATP luminescence
[3] = viability loss in pontine glioma line – cell-based, SU-DIPG-IV, MIPE4.0, CellTiter-Glo, qHTS, dose response (AID 1347063); conditions: CellTiter-Glo ATP luminescence;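 also: compound exposure lasted 48 hours before the viability readout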
[4] = growth inhibition of DIPG cells – cell-based, MIPE4.0 library, CellTiter-Glo luminescence, qHTS (AID 1347066); conditions: SU-DIPG-VI viability, CellTiter-Glo ATP luminescence;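 also: cells exposed to compound for 48 hours before readout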
[5] = JHH-DIPG-1 glioma cell viability, MIPE5.0 library, CellTiter-Glo luminescence, qHTS (AID 1347067; cut-off not given, nearly all actives have AC50 up to about 26 µM;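 also: cells exposed to compound for 48 hours before readout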); conditions: JHH-DIPG-1 glioma viability, CellTiter-Glo ATP luminescence
[6] = growth inhibition of DIPG cells – cell-based, MIPE5.0 library, qHTS (AID 1347068; cut-off not given, nearly all actives have IC50 up to about 30 µM); conditions: SU-DIPG-XXV viability
[7] = MELAS cybrid and Rieske KO viability enhancers – cell-based, MELAS cybrids, Rieske KO mouse fibroblasts, CellTiter-Glo, primary screen (AID 1508586;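 active = mean z-score across replicates of 1.96 or higher in either the MELAS or the Rieske mutant cell line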;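 also: z relative to plate mean and SD of compound and empty wells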); conditions: low glucose
[8] = viability loss with induced miR-34 in A549 – imaging, A549 dox-inducible miR-34, nuclei and caspase counts, primary screen (AID 1347080;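 active = compounds whose cell count with miR-34 switched on is under 0.7 times the count with it off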); conditions: A549 miR-34 inducible, Hoechst nuclei count, 48 h
[9] = viability loss in pontine glioma line – cell-based, SU-DIPG-XIII, MIPE5.0, CellTiter-Glo, qHTS, dose response (AID 1347064; cut-off not given, nearly all actives have AC50 up to about 23 µM;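 also: cells exposed to compound for 48 hours before the viability read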); conditions: CellTiter-Glo ATP luminescence
[10] = viability loss in pontine glioma line – cell-based, SU-DIPG-XXV, MIPE5.0, CellTiter-Glo, qHTS, dose response (AID 1347065; cut-off not given, nearly all actives have AC50 up to about 26 µM;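 also: cells exposed to compound for 48 hours before ATP readout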); conditions: CellTiter-Glo ATP luminescence
[11] = growth inhibition, single agent or in combination, cell-based, chromothripsis tumors, cisplatin or BGB combos (AID 1671449; in the data active = inhibition above about 80%;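 also: cells exposed for 96 hours; 0% = vehicle DMSO and 100% = killing by high DMSO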); conditions: LFS_MB_P medulloblastoma cells
[12] = growth inhibition, single agent and combos, cell-based, chromothripsis tumors, cisplatin or BGB combos (AID 1671450; in the data active = inhibition above about 80%;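 also: cells exposed to compound for four days; 0% = vehicle DMSO and 100% = cell killing by high DMSO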); conditions: HDN33 neuroblastoma cells, stronger effect = higher value
[13] = growth inhibition, single agents and combos, ICB984, cell-based, cisplatin or BGB combos, synergistic combos for chromothripsis tumors (AID 1671451; call rule not given here;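 also: cells exposed for 96 hours before readout; 0% = vehicle DMSO and 100% = killing by high DMSO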); conditions: ICB984 medulloblastoma cells, drug combinations, stronger effect = higher value
[14] = growth inhibition, single agents and combos, HTB85, cell-based, BGB or cisplatin IC20 combos, synergistic combos for chromothripsis tumors (AID 1671453; in the data active = inhibition above about 80%;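 also: cells exposed for 96 hours before readout; 0% = vehicle DMSO and 100% = high DMSO killing control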); conditions: HTB85 osteosarcoma cells, drug combinations, stronger effect = higher value
[15] = growth inhibition, MDA-MB-436, cell-based, BGB or cisplatin combos, synergistic combos for chromothripsis tumors (AID 1671458; call rule not given here;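 also: cells exposed for 96 hours; 0% = vehicle DMSO and 100% = killing by high DMSO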); conditions: MDA-MB-436 breast carcinoma growth inhibition, drug combinations, stronger effect = higher value
[16] = BT084 cell growth, single and combined drugs, ICGC_MB145, cisplatin and BGB IC40 combos (AID 1671461; in the data active = inhibition above about 80%;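 also: cells exposed to drugs for 96 hours; 0% = vehicle DMSO and 100% = high DMSO full killing control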); conditions: BT084 medulloblastoma cells, drug combinations, stronger effect = higher value
[17] = RCMB18 cell growth, single agent and combined, cisplatin and BGB IC40 combos (AID 1671462; in the data active = inhibition above about 80%;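 also: cells exposed to compound for four days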); conditions: RCMB18 medulloblastoma cells, stronger effect = higher value
[18] = CRL1545 cell growth, single agent and combined, cisplatin and BGB IC20 combos (AID 1671464; in the data active = inhibition above about 80%;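 also: cells exposed to compound for 96 hours before readout; 0% = vehicle DMSO and 100% = high DMSO killing control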); conditions: CRL1545 osteosarcoma cells, stronger effect = higher value
[19] = MELAS cybrid survival, CellTiter-Glo 48 h, stronger effect = higher value
[20] = Rieske KO mouse fibroblast survival, CellTiter-Glo 72 h
[21] = stronger effect = lower value, cell number ratio, induced over uninduced
[22] = measured here: relative caspase fold change +Dox/-Dox
[23] = measured here: total cells with miR-34 induction, stronger effect = lower value
[24] = measured here: total cells without miR-34 induction
[25] = measured here: with BGB IC20 combination, at 0.5 µM
[26] = measured here: with cisplatin IC20 combination, at 0.5 µM

With `CCCCCCCCCCCCCCCC(=O)OC[C@@H](NC(=O)C(Cl)Cl)[C@H](O)c1ccc([N+](=O)[O-])cc1` the outcome [1] was “inactive”, the outcome [2] was “inactive” and the outcome [3] was “inactive”. For the same compound, the outcome [4] was “inactive”.
For `Cc1ccn(-c2ccc(-c3ncco3)cc2)c(=O)c1-c1ccc2nc(N)ncc2c1`, the outcome [1] was “inactive”, the outcome [2] was “inactive” and the outcome [3] was “inactive”. For the same compound, the outcome [4] was “inactive” and the outcome [5] was “inactive”.
With `C=C1/C(=C/C=C2\CCCC3(C)[C@@H]([C@H](C)/C=C/C=C/C(O)(CC)CC)CC[C@@H]23)C[C@@H](O)C[C@@H]1O` (stereo partly drawn) the AC50 [1] was 18.7 µM (active), the AC50 [2] was 20.9 µM (active) and the AC50 [3] was 16.6 µM (active). The outcome [6] was “inactive”.
In the case of `CNc1ccc(C(=O)Oc2cc(ON[N+](=O)N(C)C)c([N+](=O)[O-])cc2C#N)cc1`, the outcome [1] is reported as “inactive”, the outcome [2] is reported as “inactive” and the outcome [3] is reported as “inactive”. For the same compound, the outcome [4] was “inactive”.
With `O=C(O)C1=NC(C(=O)O)CC(/C=C/N2c3cc(O)c(OC4OC(CO)C(O)C(O)C4O)cc3CC2C(=O)O)=C1` (stereo not drawn) the outcome [1] was “inactive”, the outcome [2] was “inactive” and the outcome [3] was “inactive”. The outcome [4] was “inactive”.
With `CC(C)CN(C[C@@H](O)[C@H](Cc1ccccc1)NC(=O)O[C@H]1CO[C@H]2OCC[C@H]21)S(=O)(=O)c1ccc(N)cc1` the AC50 [1] was 20.9 µM (active), the outcome [2] was “inactive” and the outcome [3] was “inactive”. The AC50 [4] was 23.5 µM (active), the z-score [7, 19] was 0.705 (inactive) and the z-score [7, 20] was 0.765.
With `Nc1nc(F)nc2c1ncn2[C@@H]1O[C@H](CO)[C@@H](O)[C@H]1O` the AC50 [1] was 1.05 µM (active), the AC50 [2] was 0.59 µM (active) and the AC50 [3] was 0.264 µM (active). For the same compound, the AC50 [4] was 0.833 µM (active).
For `C/C=C1\C2C=C(C)CC1(N)c1ccc(=O)[nH]c1C2` (stereo not drawn), the outcome [1] was “inactive”, the outcome [2] was “inactive” and the outcome [3] was “inactive”. The outcome [4] was “inactive”, the fold change [8, 21] was 1.01 (inactive) and the fold change [8, 22] was 0.681. For the same compound, the cell count [8, 23] was 4140 and the cell count [8, 24] was 4110.
In the case of `COc1cc2c(cc1OC)[C@@H]1Cc3ccc(OC)c(OC)c3CN1CC2`, the outcome [1] is reported as “inactive”, the outcome [2] is reported as “inactive” and the outcome [3] is reported as “inactive”. The outcome [4] was “inactive”, the fold change [8, 21] was 0.902 (inactive) and the fold change [8, 22] was 0.654. For the same compound, the cell count [8, 23] was 9170, the cell count [8, 24] was 10200 and the z-score [7, 19] was -0.395 (inactive). The z-score [7, 20] was 0.428.
With `CNC(=O)CN1CCC(Oc2cc3c(Nc4cccc(Cl)c4F)ncnc3cc2OC)CC1` the outcome [1] was “inactive”, the outcome [2] was “inactive” and the outcome [3] was “inactive”. The outcome [4] was “inactive”, the outcome [5] was “inactive” and the outcome [6] was “inactive”. For the same compound, the fold change [8, 21] was 0.965 (inactive), the fold change [8, 22] was 1.05 and the cell count [8, 23] was 5230. The cell count [8, 24] was 5420, the z-score [7, 19] was -0.464 (inactive) and the z-score [7, 20] was -0.429.
With `C[C@]12C=CC(=O)N[C@@H]1CC[C@@H]1[C@@H]2CC[C@]2(C)[C@@H](C(=O)Nc3cc(C(F)(F)F)ccc3C(F)(F)F)CC[C@@H]12` the outcome [1] was “inactive”, the outcome [2] was “inactive” and the outcome [3] was “inactive”.
With `CNC(=O)c1ccc(Nc2cc(Nc3ccccc3S(=O)(=O)C(C)C)c3cc[nH]c3n2)nc1` the AC50 [1] was 16.6 µM (active), the AC50 [2] was 14.8 µM (active) and the AC50 [3] was 11.8 µM (active). The AC50 [4] was 16.6 µM (active).
For `O=C(Nc1cc2cc[nH]c2cn1)c1ccccc1`, the AC50 [1] was 14.8 µM (active), the AC50 [2] was 5.9 µM (active) and the AC50 [3] was 3.32 µM (active). For the same compound, the AC50 [4] was 14.8 µM (active), the fold change [8, 21] was 0.982 (inactive) and the fold change [8, 22] was 0.194. The cell count [8, 23] was 8430, the cell count [8, 24] was 8590 and the z-score [7, 19] was -0.697 (inactive). For the same compound, the z-score [7, 20] was -2.76.
In the case of `N#CC1(c2cccc(C(=O)Nc3cc(Oc4ccc5nc(NC(=O)C6CC6)sc5n4)ccc3F)c2Cl)CC1`, the AC50 [1] is reported as 0.935 µM (active), the AC50 [2] is reported as 18.7 µM (active) and the AC50 [9] is reported as 0.742 µM (active). The AC50 [10] was 0.833 µM (active) and the outcome [4] was “inactive”.
With `N[C@H]1CN(c2c(F)cc3c(=O)c(C(=O)O)cn(C4C[C@H]4F)c3c2Cl)CC12CC2` (stereo partly drawn) the outcome [1] was “inactive”, the outcome [2] was “inactive” and the outcome [3] was “inactive”. The outcome [4] was “inactive”.
In the case of `CC(C(C)N1CC(=O)NC(=O)C1)N1CC(=O)NC(=O)C1` (stereo not drawn), the outcome [1] is reported as “inactive”, the outcome [2] is reported as “inactive” and the outcome [3] is reported as “inactive”. For the same compound, the outcome [4] was “inactive”, the outcome [5] was “inactive” and the outcome [6] was “inactive”.
With `O=C(O)CO.[NH2-].[NH2-].[Pt+2]` the outcome [1] was “inactive”, the outcome [2] was “inactive” and the outcome [3] was “inactive”. The outcome [4] was “inactive”, the inhibition ([11]; at 0.5 µM, stronger effect = higher value) was -35.8% (inactive) and the inhibition ([11]; measured here: combination with BGB IC20, at 0.005 µM) was -22.6%. The inhibition ([11]; measured here: combination with BGB IC40, at 0.005 µM) was -55.5%, the inhibition ([11]; measured here: combination with BGB IC40, at 0.05 µM) was -20.9% and the inhibition ([11]; measured here: combination with cisplatin, at 0.5 µM, stronger effect = higher value) was -40.8%. For the same compound, the inhibition ([11]; measured here: combination with cisplatin, at 5 µM, stronger effect = higher value) was -22.9%, the inhibition ([12]; BGB combo, at 5 µM) was -38.9% and the inhibition ([12]; at 0.5 µM) was 11.9% (inactive). It also gave an inhibition ([12]; cisplatin combo, at 5 µM) of 6.72%, an inhibition [12, 25] of 3.13% and an inhibition [12, 26] of 36.3%. It also gave an inhibition ([12]; single agent, at 5 µM) of -22.5%, an inhibition ([13]; BGB IC20 combo, at 0.005 µM) of -33.3% and an inhibition ([13]; BGB IC40 combo, at 0.005 µM) of -24.4%. For the same compound, the inhibition ([13]; BGB IC40 combo, at 0.05 µM) was -27.5%, the inhibition ([13]; at 0.5 µM) was -23.1% (inactive) and the inhibition ([13]; cisplatin combo, at 0.05 µM) was -34.1%. The inhibition ([13]; cisplatin combo, at 0.5 µM) was -33.3%, the inhibition ([13]; cisplatin combo, at 5 µM) was -25.6% and the inhibition ([13]; measured here: 5 uM single agent, at 5 µM) was -2.84%. The inhibition ([14]; at 0.5 µM) was 1.55% (inactive), the inhibition ([14]; measured here: with BGB IC20, at 0.5 µM) was 26.1% and the inhibition ([14]; measured here: with BGB IC20, at 5 µM) was -2.11%. It also gave an inhibition ([14]; measured here: with cisplatin IC20, at 0.5 µM) of -15.5%, an inhibition ([14]; measured here: with cisplatin IC20, at 5 µM) of -7.66% and an inhibition ([14]; single agent, at 5 µM) of -0.083%. The inhibition ([15]; at 0.5 µM) was -15.3% (inactive), the inhibition ([15]; measured here: BGB combination, at 0.5 µM) was -9.4% and the inhibition ([15]; measured here: BGB combination, at 5 µM) was 1.16%. For the same compound, the inhibition ([15]; measured here: cisplatin combination, at 0.5 µM) was -35.5%, the inhibition ([15]; measured here: cisplatin combination, at 5 µM) was -23.8% and the inhibition ([16]; at 0.5 µM) was -4.94% (inactive). It also gave an inhibition ([16]; cisplatin combination, at 0.5 µM) of 2.17%, an inhibition ([16]; cisplatin combination, at 5 µM) of -267% and an inhibition ([16]; measured here: BGB IC40 combination 0.05 uM, at 0.05 µM) of -15.1%. The inhibition ([16]; single agent, at 5 µM) was -4.36%, the inhibition ([17]; at 0.5 µM) was -16.2% (inactive) and the inhibition ([17]; cisplatin combo, at 5 µM) was 4.38%. It also gave an inhibition ([17]; measured here: BGB IC40 combination, at 0.05 µM) of -28.2%, an inhibition ([17]; measured here: combination with cisplatin, at 0.5 µM) of 6.48% and an inhibition ([17]; single agent, at 5 µM) of -8.12%. The inhibition ([18]; at 0.5 µM) was -2.61% (inactive), the inhibition [18, 25] was -12.1% and the inhibition [18, 26] was 0.578%. The inhibition ([18]; single agent, at 0.05 µM) was -10.5% and the inhibition ([18]; single agent, at 5 µM) was -18%.
